RE007 growth inh – qHTS Assay for Inhibitors of the HIV-1 protein Vpr | S. pombe RE007 Vpr strain, BacTiter-Glo ATP luminescence, 24 h | Potency, µM (series often up to 92.2 µM), without a hit: at the top dose activity change, negative = less growth, hits mostly inhibitors | 360,000 compounds, 0.21% hits; active = well fitted falling curve with a large enough effect; inconclusive = small, poorly fitted or top-dose-only effect; inactive = no such curve, though single readings can be large or run the other way; note: potency is the fitted concentration of half-maximal effect; nearly all actives have a fitted effect of over 50% in size
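Fission yeast RE007 carrying one integrated HIV-1 vpr copy, seeded at OD 0.01 in PMG+AL medium with 23 nL pinned compound. Grown 24 h at 30 degrees; viability read by BacTiter-Glo luminescence after 5 min.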
Tb PYK inh – qHTS of Trypanosoma Brucei Inhibitors. Potency, µM (doses to about 76.8 µM), inactives show top-dose activity, negative = inhibition, hits mostly inhibitors. AID 624173, 2012. 410,000 compounds, 0.12% hits. TbPYK enzyme, Kinase-Glo Plus ATP luminescence, 45 min; note: potency is the fitted concentration of half-maximal effect; nearly all actives have a fitted effect of over 50% in size
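ADP (130 uM final) triggers the TbPYK reaction after compound addition; incubation is 45 min at room temperature. Kinase-Glo Plus is then added and luminescence imaged. Normalized data are fitted to concentration-effect curves.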
FBPA Giardia inh – qHTS Assay for Inhibitors of Fructose-1,6-bisphosphate Aldolase from Giardia Lamblia; 290,000 compounds, 0.71% hits; purified Giardia FBPA; Potency, µM (top dose mostly 59.6 µM), without a hit: at the top dose activity, negative = inhibition, usual class: inhibitors; A8B2U2; note: potency is the fitted concentration of half-maximal effect; nearly all actives have a fitted effect of over 55% in size
Target sequence (A8B2U2 whole entry, looked up): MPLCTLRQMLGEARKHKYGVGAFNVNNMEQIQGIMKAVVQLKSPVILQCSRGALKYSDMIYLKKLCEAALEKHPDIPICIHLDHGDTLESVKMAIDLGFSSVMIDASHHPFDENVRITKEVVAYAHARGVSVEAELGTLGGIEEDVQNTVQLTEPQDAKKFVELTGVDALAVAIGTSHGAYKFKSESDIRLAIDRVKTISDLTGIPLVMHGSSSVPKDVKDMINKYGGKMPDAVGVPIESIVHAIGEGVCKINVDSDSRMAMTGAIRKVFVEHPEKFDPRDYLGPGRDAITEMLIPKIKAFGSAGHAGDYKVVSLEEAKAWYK
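40 nM FBPA preincubated 10 min at RT with compound (up to 57.5 uM final), then substrate plus GAPDH/TPI/NAD/arsenate coupling and diaphorase/resazurin added. Fluorescence read after 20 min at RT, 525/598 nm.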
FMDV antiviral – High Throughput Screening for Foot and Mouth Disease Virus Antivirals | AID 1159524, 2015 | Potency, µM (highest dose often 57.9 µM), inactives show top-dose activity change, negative = inhibition, hits mostly inhibitors | FMDV antiviral cell-based qHTS | 410,000 compounds, 1.2% hits; calls by dose curve; tested in HEK293T cells; note: read-out not given here; potency is the fitted concentration of half-maximal effect; nearly all actives have a fitted effect of over 45% in size
Sm TGR inh – qHTS Assay for the Inhibitors of Schistosoma Mansoni Peroxiredoxins; Schistosoma mansoni thioredoxin glutathione reductase (TGR), Q962Y6; purified TGR, DTNB reduction, TNB absorbance 405 nm; Potency, µM (highest dose often 114 µM), for inactives: top-dose activity change, negative = inhibition, usual class: inhibitors; 360,000 compounds, 3% hits; note: potency is the fitted concentration of half-maximal effect; nearly all actives have a fitted effect of over 60% in size
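First, TGR (20 nM dispensed) and NADPH were mixed with compound. Second, a 15 min room-temperature incubation followed. Third, further NADPH and then DTNB were added to start the reaction. Finally, TNB absorbance was monitored kinetically.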
HCMV antiviral – qHTS Assay for inhibitors of the human cytomegalovirus (HCMV); HFF cells, HCMV-luciferase reporter, 72 h; active compounds read low; activity change, negative = inhibition, % at 57.5 µM; 410,000 compounds, 4.5% hits; in the data active = activity change below about -60%; inconclusive = no clear call, values can overlap the other calls; inactive = above about -39%
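Two compound doses tested in HFFs infected with HCMV-luciferase, MOI 1 PFU/cell, 72 h at 37C. Lysate luminescence read with OneGlo; data normalized against buffer-only and 10uM Salinomycin inhibitor controls.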
* = called active by the depositor; u = inconclusive; x = no result given; ! = not confirmed by another sample; [ ] = remark or other dose. Only some compounds are listed: those with a hit (about 7.7% of all), similar ones and a draw of the others. Unless noted, calls come from the whole dose curve; as a rule, active = well fitted curve in the direction sought with a large enough effect; inconclusive = small, poorly fitted or top-dose-only effect, or another doubt; inactive = no such curve, though single readings can be large; an effect the other way counts as inactive or inconclusive. % is set by controls: 0 for no effect and ±100 for the full control effect.

SMILES | RE007 growth inh | Tb PYK inh | FBPA Giardia inh | FMDV antiviral | Sm TGR inh | HCMV antiviral
O=C1[C@H]2[C@H]3[C@H](O)[C@H](O)C/C(=N/OC[C@@H](O)COCc4ccco4)[C@H]3CC[C@@H]2C(=O)N1c1cccc(Oc2ccccc2)c1 | x | x | 3%[12.9 µM] | x | x | x
Cc1cc(C)c(NS(=O)(=O)c2cccc3cccnc23)c(C)c1 | 2% | 2% | u | 12% | 9% | -27
CCN1/C(=C/c2sc(-c3ccccc3C)c[n+]2C)Sc2ccccc21 | u | -2% | -1% | 11µM* | 4% | -97*
COC(=O)c1ccc(CS(=O)(=O)c2ccc(F)cc2)o1 | 2% | -1% | -5% | -2% | 22µM* | -19
CCOc1ccc(C(=O)CCC(=O)O)cc1 | 1% | -6% | -2% | 4% | -16% | -11
O=C1C=CC(=O)N1c1ccc(Nc2ccccc2)cc1 | 11µM* | u | x | -5% | x | -13
CC(C)C[C@@H]1COc2cc(N3CCOCC3)ccc2S(=O)(=O)N1 | x | x | x | x | x | 22
Fc1ccccc1-c1nc(-c2ccccc2)oc1NC1CCCCC1 | x | x | -1% | x | x | x
COC(=O)N1CCC2(CCCN(c3ccccn3)C2)CC1 | x | -4% | -4% | -22% | x | x
O=C1NC(=O)C(Cc2cccs2)C(=O)N1 | -14% | u | 3% | -23% | 40µM* | 23
Cc1ccc(C(=O)Nc2ccc(Br)cc2)cc1S(=O)(=O)N1CCOCC1 | x | 0% | x | u | -1% | u
C[C@H](CN1CCCC1)C(=O)c1ccc(C(F)(F)F)cc1 | x | 0% | x | x | x | x
Cc1oc2ccc(O)c(CN3CCCCCC3)c2c1C(=O)Nc1cccc(C(F)(F)F)c1 | x | 0% | x | -29% | -1% | -86*
O=C(Nc1cccc(F)c1)c1ccc(-c2ccccc2)s1 | x | -3% | x | 37% | 7% | 26
COc1cc(C(=O)c2ccc3c(c2)OCO3)cc(OC)c1OC | -8% | -10% | x | -6% | x | -83*
COc1ccccc1/C=N/NC(=O)c1ccc(NC(=O)c2cccc([N+](=O)[O-])c2)cc1 | x | x | -3% | x | 8% | x
OCCN1CCN(Cc2ccc3c(c2)CN(Cc2cccc4ncccc24)CCO3)CC1 | x | x | x | -15% | x | x
O=C(NCc1ccccc1Cl)c1ccc(CSCc2cccc(F)c2)o1 | x | -4% | x | 0% | -2% | -23
COc1ccc(C(C)=O)cc1CN1C(=O)NC2(CCCCCCC2)C1=O | 15% | 1% | 5% | -5% | -3% | -19
CSc1cccc(NC(=O)/C=C/c2ccco2)c1 | -25% | -13% | -13% | 72% | 1.1µM* | -11
CCn1cnc2c(=O)oc3ccc(S(=O)(=O)Nc4ccc(OC)cc4)cc3c21 | x | -9% | x | -12% | 2% | -2
Cc1nn(C)c(C)c1CCNC(=O)Nc1cccc(Cl)c1C | x | -11% | x | 15% | 21% | -5
CC1=CC(C)(C)n2c(O)c(N=NC(N)=S)c3cc(C)cc1c32 | 7% | 0% | 1% | -24% | 4% | -68*
CCOc1cc(/C=N/Nc2cccc(C(=O)O)c2)ccc1OC(=O)c1ccccc1 | -12% | -3% | 6% | 4µM* | x | 64
C1=CC2c3ccccc3NC(c3ccncc3)C2C1 (configuration not stated) | -19% | u | u | u | 2.5µM* | -12
SMILES | RE007 growth inh | Tb PYK inh | FBPA Giardia inh | FMDV antiviral | Sm TGR inh | HCMV antiviral
Oc1ccc(/C=N/NC(=S)Nc2cccnc2)cc1O | 4% | -2% | u | u | -17% | 82
CCOc1cccc(C(=O)N(Cc2ccco2)C2CCS(=O)(=O)C2)c1 (configuration not stated) | 27% | 0% | 4% | -6% | 35µM* | 5
CC1CCC(NC(=O)c2ccc(CSc3nc4ccncc4n3Cc3ccc(F)cc3)cc2)CC1 (configuration not stated) | x | 10% | x | u | 3% | -93*
Cc1csc2ncnc(N3CCN(S(=O)(=O)c4cccc(C(F)(F)F)c4)CC3)c12 | 4% | -7% | x | u | 1% | -92*
COc1cc(NC(=O)c2cc3cc4ccc(OC)c(Cl)c4nc3s2)cc(OC)c1 | x | -10% | x | -25% | 3% | -6
COc1ccc(-c2oc3ncn4nc(COc5ccc(Cl)cc5)nc4c3c2-c2ccc(OC)cc2)cc1 | x | -4% | x | -12% | 4% | 9
O=C(c1ccc(F)cc1)C1CCN(CCCn2c(=O)[nH]c3ccccc32)CC1 | x | x | x | x | x | -33
O=C(c1ccc(-c2ccccc2)cc1)c1ccccc1C(=O)N1CCOCC1 | 8% | -4% | 7% | -6% | -31% | 4
CCC1(C2CCN(C(=O)c3csc(C(C)=O)c3)CC2)NC(=O)N(CCc2scnc2C)C1=O (configuration not stated) | x | x | x | 6% | x | x
CC(=O)c1cc(-c2ccccc2)n(CC(=O)NCCc2ccc(C)cc2)c1C | x | -8%[15.4 µM] | x | -19% | 14% | 0
CCC(CO)NC(=O)C(=O)Nc1c2c(nn1-c1ccc(F)cc1)CSC2 (configuration not stated) | x | 2% | x | -14% | -26% | -6
O=C1CCN(Cc2ccc(O)cc2)CCN1CCO | -8% | 0% | -10% | -11% | u | -68*!
Cc1ccc(CSCC(=O)NCCc2ccccc2)cc1 | -6% | -5% | 3% | 9% | -6% | -100*
CCOC(=O)c1cccc(NC(=O)NCc2ccc3c(c2)CCN3C(=O)c2ccccc2)c1 | x | 3% | x | 40µM* | 7% | u
C=CCNC(=S)NNC(=O)C(CCC(C)C)CC(C)(C)O (configuration not stated) | -19% | 5% | -28% | 21% | 5% | -107*
COc1ccc(CCNC(=O)c2ccc3c(c2)N(Cc2ccccc2C)C(=O)c2ccccc2S3)cc1OC | x | 2% | x | -22% | 4% | -79*
O=C(NCc1ccc(F)cc1)c1ccc(CS(=O)(=O)c2ccc(Cl)cc2)o1 | x | 3%[15.4 µM] | x | u | -10% | 0
O=C(N/N=C/c1ccc(Br)s1)c1ccco1 | -20% | -2% | 3% | 30% | 1% | 51

Source: PubChem BioAssay
